Common to all, as to experiment: protein-binding microarray (PBM); PBM: ~300 nM protein, 6 mM HEPES pH 7.8, 80 mM KCl, 0.5 mM EDTA, 0.5 mM EGTA, 6% glycerol, 35 ng/ul poly-dIdC, 1% milk, 1 h, room temperature; Ap Aiptasia and Nv Nematostella (sea anemones) / Co Capsaspora / Aq Amphimedon (sponge) / Dm Drosophila / Hu human; RHD is the Rel homology domain; high values mean tight binding
Holding throughout (conditions): dsDNA, one strand shown

One assay concerns the target T1, GST-Ap-NF-kB RHD (Exaiptasia pallida (Aiptasia), UniProt A0A913YAJ5 2-422).
T1 sequence: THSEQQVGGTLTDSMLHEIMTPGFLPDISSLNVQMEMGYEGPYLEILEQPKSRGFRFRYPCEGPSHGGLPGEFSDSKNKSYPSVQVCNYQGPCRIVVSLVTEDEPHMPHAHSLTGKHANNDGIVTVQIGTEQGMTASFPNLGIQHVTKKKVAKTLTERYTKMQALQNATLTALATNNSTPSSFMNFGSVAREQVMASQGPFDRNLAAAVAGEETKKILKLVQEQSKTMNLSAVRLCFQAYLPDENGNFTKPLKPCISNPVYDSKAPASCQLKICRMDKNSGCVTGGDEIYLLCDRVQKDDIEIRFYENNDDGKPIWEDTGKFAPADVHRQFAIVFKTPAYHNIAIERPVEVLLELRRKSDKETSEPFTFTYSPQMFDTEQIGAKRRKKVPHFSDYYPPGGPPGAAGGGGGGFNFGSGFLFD

Assay [1] concerns the target T2, GST-Nv-NF-kB (Cys allele) (Nematostella vectensis, UniProt E5G601 2-411).
T2 sequence: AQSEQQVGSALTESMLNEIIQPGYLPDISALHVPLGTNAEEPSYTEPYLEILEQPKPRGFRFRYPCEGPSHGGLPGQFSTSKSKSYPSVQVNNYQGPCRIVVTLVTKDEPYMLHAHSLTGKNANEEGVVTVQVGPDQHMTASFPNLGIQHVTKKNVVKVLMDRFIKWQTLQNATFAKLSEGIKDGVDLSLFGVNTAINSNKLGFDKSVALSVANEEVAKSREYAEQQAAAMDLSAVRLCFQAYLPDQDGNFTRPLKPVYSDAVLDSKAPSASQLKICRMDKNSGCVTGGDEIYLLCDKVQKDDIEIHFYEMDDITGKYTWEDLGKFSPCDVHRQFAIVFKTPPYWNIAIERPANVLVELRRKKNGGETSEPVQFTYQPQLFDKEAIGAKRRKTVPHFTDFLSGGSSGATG

Assay [2] concerns the target T3, GST-Nv-NF-kB (Ser allele) (Nematostella vectensis, UniProt A7UNT2 2-411).
T3 sequence: T2 sequence with Q21R, C66S, S207N, E215Q, V217A, E225K, A268E, D399E

Another assay concerns the target T4, GST-Dm-Relish (Drosophila melanogaster, UniProt Q94527 99-473).
T4 sequence: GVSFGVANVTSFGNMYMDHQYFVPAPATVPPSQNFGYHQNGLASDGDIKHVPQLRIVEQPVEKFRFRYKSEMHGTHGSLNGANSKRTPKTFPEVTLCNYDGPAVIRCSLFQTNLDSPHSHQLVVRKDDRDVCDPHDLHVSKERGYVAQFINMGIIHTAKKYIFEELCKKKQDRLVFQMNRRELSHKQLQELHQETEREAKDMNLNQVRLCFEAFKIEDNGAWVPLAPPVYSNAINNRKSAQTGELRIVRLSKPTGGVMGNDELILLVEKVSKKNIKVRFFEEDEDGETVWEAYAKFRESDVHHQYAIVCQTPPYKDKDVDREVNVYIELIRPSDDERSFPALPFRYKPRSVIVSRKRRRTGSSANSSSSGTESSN

A further assay has as its target T5, GST-Aq-NF-kB (Amphimedon queenslandica, UniProt A9Y5G7 2-389).
T5 sequence: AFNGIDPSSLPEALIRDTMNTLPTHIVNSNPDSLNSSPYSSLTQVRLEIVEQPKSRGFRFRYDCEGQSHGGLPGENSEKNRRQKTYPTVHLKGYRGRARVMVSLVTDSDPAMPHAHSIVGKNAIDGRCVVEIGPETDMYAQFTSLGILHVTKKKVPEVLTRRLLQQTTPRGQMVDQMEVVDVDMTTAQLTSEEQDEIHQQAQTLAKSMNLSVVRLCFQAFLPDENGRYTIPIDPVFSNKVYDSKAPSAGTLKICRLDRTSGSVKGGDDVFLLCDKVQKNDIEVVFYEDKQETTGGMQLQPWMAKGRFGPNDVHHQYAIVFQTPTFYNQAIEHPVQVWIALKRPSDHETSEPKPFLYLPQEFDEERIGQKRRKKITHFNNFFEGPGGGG

In another assay the target is GST-Hu-p50 (Homo sapiens, UniProt P19838 7-356).
Chain of GST-Hu-p50 (P19838 7-356): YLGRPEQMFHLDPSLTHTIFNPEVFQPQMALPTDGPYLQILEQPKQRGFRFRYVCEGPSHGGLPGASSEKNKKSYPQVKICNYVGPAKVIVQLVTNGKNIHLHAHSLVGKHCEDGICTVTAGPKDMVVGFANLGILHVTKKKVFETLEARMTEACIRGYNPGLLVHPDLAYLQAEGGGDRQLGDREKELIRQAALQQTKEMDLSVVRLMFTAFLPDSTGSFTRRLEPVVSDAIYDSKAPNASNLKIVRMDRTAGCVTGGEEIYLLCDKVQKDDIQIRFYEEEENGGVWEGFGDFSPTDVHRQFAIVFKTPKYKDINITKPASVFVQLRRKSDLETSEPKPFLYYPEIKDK
A further assay addresses T6, GST-Co-NF-kB (Capsaspora owczarzaki, UniProt F1ARL5 200-546).
T6 sequence: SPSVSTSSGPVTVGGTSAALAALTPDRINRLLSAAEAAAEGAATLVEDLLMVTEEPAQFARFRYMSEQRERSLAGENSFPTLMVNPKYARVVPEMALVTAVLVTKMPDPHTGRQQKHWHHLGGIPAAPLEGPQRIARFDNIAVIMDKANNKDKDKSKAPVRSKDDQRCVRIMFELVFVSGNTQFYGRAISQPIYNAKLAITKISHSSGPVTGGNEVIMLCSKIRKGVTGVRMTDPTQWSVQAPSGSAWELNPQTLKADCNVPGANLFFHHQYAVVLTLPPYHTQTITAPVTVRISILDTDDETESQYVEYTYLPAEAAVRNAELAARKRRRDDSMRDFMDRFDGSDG

Positions count from the first letter of the chain named.

As to “CCGATTAACATCAAAAAGCCCCTTGATGTTAATCGGGTCTTGATTCGCTTGACGCTGCTG”, the binding signal was found to be 7.33 z-score with GST-Ap-NF-kB RHD; 9.57 z-score in assay [1]; 7.49 z-score in assay [2]; 8.7 z-score with GST-Dm-Relish; 7.9 z-score in the assay with GST-Aq-NF-kB; 6.72 z-score in the assay with GST-Hu-p50.
With “CCGATTAACATCAAAATGCCCCCTGATGTTAATCGGGTCTTGATTCGCTTGACGCTGCTG”, the binding signal was determined as 5.68 z-score with GST-Ap-NF-kB RHD; 5.66 z-score in assay [1]; 4.18 z-score with GST-Co-NF-kB; 5.29 z-score in the assay with GST-Dm-Relish; 6.11 z-score in the assay with GST-Aq-NF-kB; 5.37 z-score with GST-Hu-p50.
For “CCGATTAACATCACGGGAAGTACTGATGTTAATCGGGTCTTGATTCGCTTGACGCTGCTG”, the binding signal with GST-Ap-NF-kB RHD was 1.21 z-score; in assay [1], 1.43 z-score; with GST-Co-NF-kB, 1.57 z-score; with GST-Dm-Relish, 8.29 z-score; with GST-Aq-NF-kB it was 3.28 z-score; in the assay with GST-Hu-p50, 1.09 z-score.
For the sequence “CCGATTAACATCAGGAGATCCCCTGATGTTAATCGGGTCTTGATTCGCTTGACGCTGCTG”, the binding signal with GST-Ap-NF-kB RHD amounted to 7.87 z-score; in assay [1], 8.09 z-score; with GST-Co-NF-kB, 2.55 z-score; with GST-Dm-Relish, 8.66 z-score; with GST-Aq-NF-kB, 8.6 z-score; with GST-Hu-p50, 5.88 z-score.
As to “CCGATTAACATCAGGGAAATTAATGATGTTAATCGGGTCTTGATTCGCTTGACGCTGCTG”, the binding signal with GST-Ap-NF-kB RHD worked out at 3.37 z-score; in assay [1] it was 5.52 z-score; in the assay with GST-Co-NF-kB it was 4.18 z-score; with GST-Dm-Relish it was 2.54 z-score; in the assay with GST-Aq-NF-kB, 4.81 z-score; in the assay with GST-Hu-p50 it was 4.27 z-score.
Regarding “CCGATTAACATCAAAAATGCCCCTGATGTTAATCGGGTCTTGATTCGCTTGACGCTGCTG”, the binding signal turned out to be 4.41 z-score with GST-Ap-NF-kB RHD; 6.79 z-score in assay [1]; 2.95 z-score with GST-Co-NF-kB; 5.68 z-score in the assay with GST-Dm-Relish; 6.07 z-score in the assay with GST-Aq-NF-kB; 5.92 z-score with GST-Hu-p50.
On to “CCGATTAACATCAATATCCCCCCTGATGTTAATCGGGTCTTGATTCGCTTGACGCTGCTG”, for which the binding signal with GST-Ap-NF-kB RHD was found to be 7.34 z-score; in assay [1] it was 5.13 z-score; with GST-Co-NF-kB, 8.06 z-score; with GST-Dm-Relish it was 5.53 z-score; in the assay with GST-Aq-NF-kB it was 5.74 z-score; with GST-Hu-p50, 5.69 z-score.
In the case of “CCGATTAACATCAGGGAAACTTATGATGTTAATCGGGTCTTGATTCGCTTGACGCTGCTG”, the binding signal with GST-Ap-NF-kB RHD came to 3.98 z-score; in assay [1], 6.28 z-score; in the assay with GST-Co-NF-kB, 5.54 z-score; with GST-Dm-Relish, 2.25 z-score; with GST-Aq-NF-kB, 6.43 z-score; with GST-Hu-p50, 4.53 z-score.
As to “CCGATTAACATCAAGAAAATCCCTGATGTTAATCGGGTCTTGATTCGCTTGACGCTGCTG”, the binding signal with GST-Ap-NF-kB RHD is 5.56 z-score; in assay [1], 5.43 z-score; with GST-Co-NF-kB, 2.27 z-score; with GST-Dm-Relish, 6.64 z-score; in the assay with GST-Aq-NF-kB it was 5.58 z-score; in the assay with GST-Hu-p50, 4.6 z-score.
Turning to “CCGATTAACATCAAAGAGTCCCCTGATGTTAATCGGGTCTTGATTCGCTTGACGCTGCTG”, the binding signal in the assay with GST-Ap-NF-kB RHD is 6.56 z-score; in assay [1], 6.17 z-score; with GST-Co-NF-kB it was 3.49 z-score; with GST-Dm-Relish, 6.3 z-score; with GST-Aq-NF-kB it was 5.8 z-score; with GST-Hu-p50 it was 5.88 z-score.
“CCGATTAACATCAAAGAGCCCCCTGATGTTAATCGGGTCTTGATTCGCTTGACGCTGCTG”: the binding signal in the assay with GST-Ap-NF-kB RHD came to 4.73 z-score; in assay [1], 4.16 z-score; with GST-Co-NF-kB, 1.68 z-score; in the assay with GST-Dm-Relish it was 3.94 z-score; with GST-Aq-NF-kB, 5.01 z-score; with GST-Hu-p50, 4.43 z-score.
Take “CCGATTAACATCAGAGATCCCCCTGATGTTAATCGGGTCTTGATTCGCTTGACGCTGCTG”: the binding signal with GST-Ap-NF-kB RHD stood at 7.26 z-score; in assay [1], 6.17 z-score; in the assay with GST-Co-NF-kB it was 4.52 z-score; with GST-Dm-Relish it was 6.84 z-score; with GST-Aq-NF-kB it was 5.8 z-score; in the assay with GST-Hu-p50, 6.13 z-score.
For “CCGATTAACATCACAGAAACCCCTGATGTTAATCGGGTCTTGATTCGCTTGACGCTGCTG”, the binding signal stood at 5.66 z-score with GST-Ap-NF-kB RHD; 4.62 z-score in assay [1]; 1.21 z-score with GST-Co-NF-kB; 6.6 z-score with GST-Dm-Relish; 4.61 z-score with GST-Aq-NF-kB; 5.39 z-score with GST-Hu-p50.
As for “CCGATTAACATCAAAGCACCCCCTGATGTTAATCGGGTCTTGATTCGCTTGACGCTGCTG”, the binding signal is 4.9 z-score with GST-Ap-NF-kB RHD; 3.86 z-score in assay [1]; 3.63 z-score in the assay with GST-Co-NF-kB; 3.26 z-score with GST-Dm-Relish; 4.36 z-score with GST-Aq-NF-kB; 4.35 z-score with GST-Hu-p50.
“CCGATTAACATCAGAAATACCCATGATGTTAATCGGGTCTTGATTCGCTTGACGCTGCTG”: the binding signal in the assay with GST-Ap-NF-kB RHD was determined as 4.24 z-score; in assay [1], 5.32 z-score; with GST-Co-NF-kB, 1.74 z-score; in the assay with GST-Dm-Relish it was 3 z-score; with GST-Aq-NF-kB, 4.73 z-score; in the assay with GST-Hu-p50, 5.12 z-score.
